Assay outcomes deposited in PubChem BioAssay by several laboratories.
In the library only some 2.4% were active in any assay of this set; here they are far more common.
PREPL inhibitor: human PREPL enzyme inhibition. Q4J6C6. recombinant PREPL, fluorescence polarization activity-based probe. inhibition, % at 5.96 µM. hit rate 0.68% among 320,000; in the data active = inhibition above about 43%;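 also: 0% = enzyme with DMSO and 100% = wells lacking enzyme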
Target sequence (Q4J6C6 whole entry, looked up): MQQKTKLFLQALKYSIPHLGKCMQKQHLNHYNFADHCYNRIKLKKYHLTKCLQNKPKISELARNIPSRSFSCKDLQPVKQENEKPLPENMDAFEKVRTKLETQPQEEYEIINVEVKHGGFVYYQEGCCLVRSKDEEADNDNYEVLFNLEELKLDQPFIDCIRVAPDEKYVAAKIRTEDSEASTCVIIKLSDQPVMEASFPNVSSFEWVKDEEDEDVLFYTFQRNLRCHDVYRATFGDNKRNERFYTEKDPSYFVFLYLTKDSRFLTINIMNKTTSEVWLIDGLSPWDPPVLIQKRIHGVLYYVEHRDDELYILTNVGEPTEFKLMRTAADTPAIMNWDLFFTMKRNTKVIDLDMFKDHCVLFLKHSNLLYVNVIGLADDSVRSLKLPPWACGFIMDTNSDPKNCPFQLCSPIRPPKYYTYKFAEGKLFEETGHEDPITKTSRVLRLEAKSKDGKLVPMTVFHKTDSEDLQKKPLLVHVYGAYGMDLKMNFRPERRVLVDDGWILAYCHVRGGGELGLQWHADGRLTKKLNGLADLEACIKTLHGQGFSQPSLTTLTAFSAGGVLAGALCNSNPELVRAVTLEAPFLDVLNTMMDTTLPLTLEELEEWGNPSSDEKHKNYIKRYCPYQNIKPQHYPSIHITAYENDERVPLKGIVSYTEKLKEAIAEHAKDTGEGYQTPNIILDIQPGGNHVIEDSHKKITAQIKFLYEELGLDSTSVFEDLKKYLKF
PP5 primary: inhibitors of human protein phosphatase 5 (PP5); hit rate 0.18% among 320,000; purified PP5c, OMFP substrate fluorescence; P53041; inhibition, % at 6.7 µM; AID 1987;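 active = inhibition above the campaign's mean inhibition across all tested compounds plus 3 SD, cut at about 9.5% in these data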;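 also: 0% = DMSO only and 100% = 100 µM cantharidin control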
Rpn11 block: blocks the human proteasome subunit Rpn11 | inhibition, % at 20 µM | hit rate 0.59% among 360,000 | human 26S proteasome, Ub4-pepOG fluorescence polarization; 20S core pre-blocked with epoxomicin | AID 588493;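 active = inhibition at 20 µM, scaled to each plate's controls, above about 33%, limit read from the data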
NadD block: blocks S. aureus nicotinate mononucleotide adenylyltransferase | purified NadD enzyme, colorimetric absorbance read-out | inhibition, % at 20 µM | hit rate 0.78% among 360,000 | AID 602399; in the data active = inhibition above about 26%
PP1 counter: PP1-alpha (human) inhibition in PP5 counter-screen. inhibition, % at 6.7 µM. P62136. purified PP1alpha, OMFP fluorescence. hit rate 0.9% among 320,000;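 active = inhibition above the mean inhibition of all tested compounds plus 3 SD, computed separately for each screening campaign, cut at about 15% in these data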
The depositor's hits bear a star; nt = no result given; ! = not active in a repeat.

SMILES	PREPL inhibitor	PP5 primary	Rpn11 block	NadD block	PP1 counter
O=C(NN=Cc1ccc(Cl)cc1Cl)C1CC1	nt	nt	-6	4	nt
O=C(Cn1cc(COc2ccc(C(=O)c3ccccc3)cc2)nn1)c1ccc(O)cc1	nt	nt	5	5	nt
COc1ccc(NC(=O)CCC(=O)c2ccc(-c3ccccc3)cc2)cc1	0	2	34	4	16*
O=C(COC(=O)c1nc(Cl)ccc1Cl)Nc1cccc(S(=O)(=O)N2CCOCC2)c1	nt	nt	-2	1	nt
Cc1c(O)cccc1C(=O)N[C@@H](CSc1ccccc1)[C@H](O)CN1C[C@H]2CCCC[C@H]2C[C@H]1C(=O)NC(C)(C)C	-9	3	1	10	17*!
C[C@H]1CN([C@@H](C)CO)C(=O)Cc2cc(NC(=O)C3CC3)ccc2O[C@H]1CN(C)Cc1ccc(Oc2ccccc2)cc1	-6	nt	4	-8	nt
CC(=Nc1ccccc1)C1=C(O)COC1=O	-2	0	2	-1	1
O=C(CSc1nc2ccccc2n1CCc1ccccc1)c1ccc(O)c(O)c1	nt	nt	nt	36*	nt
CCC(=NCc1ccc(Cl)c(Cl)c1)c1nc(-c2ccco2)oc1O	74*	7	0	-4	5
CC(=NNC(=S)N1CCN(c2ccccn2)CC1)c1ccccn1	nt	nt	42*	13	nt
Clc1cccc(Cc2c(-c3ccccc3)nc3c4ccccc4ccn23)c1	nt	nt	18	5	nt
O=C(Nc1ccc(-n2nncc2-c2ccco2)cc1)c1cccc(F)c1	0	0	1	-2	1
N#Cc1c(NC(=S)NC(=O)c2ccccc2)sc2c1CCN(CCc1ccccc1)C2	65*	0	nt	nt	11
CCn1c(SCC(=O)Nc2oc(-c3ccccc3)c(-c3ccccc3)c2C#N)nnc1-c1cc(OC)cc(OC)c1	10	2	8	51*	14
O=C(Nc1nc2ccc(S(=O)(=O)N3CCCCC3)cc2s1)c1ccncc1	-1	1	11	3	-1
CCC(CC)Nc1ccc(C(CC(N)=O)NC(=O)Cc2cccc3ccccc23)cc1[N+](=O)[O-] (centres undefined)	-10	2	11	-7	17*
CC(=O)Nc1cc(OC(C)=O)c2nonc2c1OC(C)=O	56*	8	4	3	60*
COC(=O)CCCC1=CC2=C(c3ccccc3)C(=O)C(C)(OC(=O)C3CCCC3)C(=O)C2=CN1C1CC1 (centres undefined)	0	1	-5	2	-3
COc1ccccc1Cc1c(-c2ccc(C#N)cc2)nc2c3ccccc3ccn12	nt	nt	35	10	nt
O=C(NCc1ccccn1)[C@@H]1CCCN1C(=O)[C@@H]1CCCN1	nt	nt	nt	-1	nt
C[n+]1c2cc(N)ccc2cc2ccc(N)cc21	nt	nt	-218	33*	nt
CCOC(=O)CN(c1sc(C)c(C)c1C(=O)OCC)S(=O)(=O)c1ccc(C)cc1	nt	nt	8	-6	nt
CSCCC(NC(=O)COc1ccccc1)C(=O)N(C)Cc1ccc(Cl)cc1Cl (centres undefined)	8	2	4	-6	2
CCCCn1c(N)c(N(CCC(C)C)C(=O)C2CC(=O)N(c3ccccc3OCC)C2)c(=O)[nH]c1=O (centres undefined)	12	1	0	4	-5
O=C(O)CCCN1C(=O)/C(=C/c2cn(-c3ccccc3)nc2-c2cccs2)SC1=S	nt	nt	19	34*	nt
SMILES	PREPL inhibitor	PP5 primary	Rpn11 block	NadD block	PP1 counter
O=C1C(Cc2ccccc2)Nc2ncnc(N3CCc4ccccc4C3)c2N1Cc1ccccc1 (centres undefined)	-4	nt	1	40*	nt
COc1cccc(/C=N/NC(=O)c2cc(-c3cccn3C)n[nH]2)c1O	27	3	-1	3	16*
CN1CCN(C(=O)C2=C[C@H](c3ccc(Br)cc3)C[C@H](OCCCCO)O2)CC1	28	-2	5	-1	9
CCc1[nH]nc(C(=O)N/N=C/c2ccncc2)c1C	4	-2	1	1	-6
CCOC(=O)N1CCN(CC(=O)Nc2nc3ccccc3s2)CC1	7	-1	-8	-5	-6
COc1cc(/C=C2/C(=O)NN(c3ccc(C)c(Cl)c3)C2=O)cc([N+](=O)[O-])c1O	nt	nt	6	7	nt
COc1cc(/C=N/NC(=O)c2ccc(COc3cc(C)ccc3C(C)C)cc2)cc(OC)c1O	20	2	27	29	9
O=C(c1cc([N+](=O)[O-])ccc1Cl)N1CCN(c2ccc(F)cc2)CC1	45*	0	-11	0	-3
O=C(Nc1ccccc1C(=O)O)c1ccc2c(c1)C(=O)N(c1cccc([N+](=O)[O-])c1)C2=O	-1	1	9	10	-3
CCOc1ccc(-n2c(SCC(=O)Nc3ccc(CC)cc3)nc3n[nH]c(C)c3c2=N)cc1	2	2	5	2	16*
COc1cc(OC)cc(-n2nnnc2SCC(=O)N2CCCC2)c1	10	2	4	-2	16*
CCCc1cc(=O)oc2cc(OC(C)C(=O)NCC3CCC(C(=O)O)CC3)c(Cl)cc12 (centres undefined)	-1	0	0	0	1
Cc1ccc(-n2c(SCC(N)=O)nnc2-c2ccco2)cc1	9	2	-4	-5	-2
O=C(COC(=O)Cn1cnc2ccccc21)Nc1cc2c(cc1Cl)C(=O)c1ccccc1C2=O	21	0	6	39*	8
N#Cc1c(N2CCN(C(=O)c3ccccc3)CC2)nc(-c2ccccc2)c2c1CCCC2	3	1	10	9	16*
Cn1cnc(S(=O)(=O)N2CCCCC2c2cc(C(=O)NCc3ccc(F)cc3)no2)c1 (centres undefined)	nt	nt	1	-1	nt
C[C@@H]1CN([C@H](C)CO)C(=O)c2cc(NC(=O)Nc3ccc(C(F)(F)F)cc3)ccc2O[C@H]1CN(C)Cc1ccc(Cl)c(Cl)c1	-3	nt	5	33*	nt
O=C(CSc1nnc(-c2ccc(F)cc2)c2ccccc12)Nc1cccc(Cl)c1	-3	-2	-1	20	16*
Cc1ccccc1OCC(=O)OCC(=O)NC1CCCCCC1	nt	nt	-2	1	nt
O=C(Nc1ccc(-n2nncc2-c2ccco2)cc1)c1cc2ccccc2oc1=O	11	-2	nt	7	29*
CC(=O)NC(CC(=O)N(C)C1CCCCC1)c1ccccc1 (centres undefined)	-3	0	0	0	5
CCCCN1CC(O)=C(c2nc3ccccc3s2)C1=N	16	0	-7	1	3
O=C(O)c1cccnc1SC1CC(=O)N(c2ccc(OC(F)F)cc2)C1=O (centres undefined)	-6	4	-4	-4	16*
O=C(O)c1cc(NS(=O)(=O)c2ccc(F)cc2)cc(NS(=O)(=O)c2ccc(F)cc2)c1	13	nt	10	2	nt
